USP8 inh: inhibitors of human USP8 deubiquitinase | inhibition, % at 20 µM | purified USP8, Ub-rhodamine cleavage fluorescence, 30 min | hit rate 4.2% among 47,000 | Ubiquitin carboxyl-terminal hydrolase 8 (Homo sapiens), P40818
USP30 block: inhibitors of human USP30 deubiquitinase | Ubiquitin carboxyl-terminal hydrolase 30 (Homo sapiens), Q70CQ3 | purified USP30, Ub-rhodamine cleavage fluorescence | inhibition, % at 25 µM | AID 1645860, 2021 | hit rate 5.3% among 47,000
USP17 inh: inhibitors of human USP17 deubiquitinase. Ubiquitin carboxyl-terminal hydrolase 17-like protein 5 (Homo sapiens), A8MUK1. purified USP17, Ub-rhodamine cleavage fluorescence, 3 h. inhibition, % at 50 µM. hit rate 6.5% among 47,000. AID 1645855, 2021
The depositor's hits bear a star. Sampled rows, rich in hits. Any-hit rate of the full collection: about 12%. Rule as the data show it: active = inhibition above about 30%; inactive = the rest.

How did C=C(C)C1COc2c(C)c(OC)c3c(c2C1O)C(O)OC3=O (configuration not stated) do in these assays?
USP8 inh: 0; USP30 block: 3; USP17 inh: -5

Results for C[C@H](NC(=O)[C@H](Cc1ccccc1)NC(=O)[C@@H](Cc1ccccc1)n1c(=O)[nH]c2ccccc2c1=O)C(=O)O ?
USP8 inh: -51; USP30 block: 5; USP17 inh: -7

What do the screens show for `O=C(Nc1ccccc1C(=O)NC1CCSC1)c1ccc([N+](=O)[O-])cc1` (configuration not stated)?
USP8 inh: 11; USP30 block: 45*; USP17 inh: 46*

How did O=C(Nc1ccc2c(c1)OCO2)c1noc2c1CCc1sccc1-2 do in these assays?
USP8 inh: 53*; USP30 block: -22; USP17 inh: 12

Results for CCc1ccc(S(=O)(=O)c2cnc3ccc(C)cc3c2Nc2ccc(C)c(C)c2)cc1 ?
USP8 inh: -5; USP30 block: -44; USP17 inh: -6

How did Cc1cccc(NC(=O)N(C)Cc2nc3cc(C(=O)N(C)C)ccc3n2C)c1 do in these assays?
USP8 inh: 17; USP30 block: -7; USP17 inh: -5

How did COc1ccc2cc(C(C)C(=O)NCc3cccc(NS(N)(=O)=O)c3)ccc2c1 (configuration not stated) do in these assays?
USP8 inh: 46*; USP30 block: 42*; USP17 inh: 6

Results for CC1Cc2ccccc2N1CC(=O)NCc1ccccc1Cl (configuration not stated) ?
USP8 inh: -39; USP30 block: -316; USP17 inh: -88

How did O=c1c2[nH]c3ccc(Br)cc3c2ncn1CCO do in these assays?
USP8 inh: -4; USP30 block: 3; USP17 inh: 24

What do the screens show for `Cc1ccc(-c2ncc(C(=O)Nc3ccccc3Cl)c(-c3ccncc3)n2)cc1`?
USP8 inh: 31*; USP30 block: -431; USP17 inh: -26

What do the screens show for `COc1cc(OC)cc(-n2c(=O)c3sccc3n(CC(=O)c3ccc(Cl)cc3)c2=O)c1`?
USP8 inh: -1; USP30 block: 30*; USP17 inh: 35*

Results for CC(C)OC(=O)c1cc2c(ccn2C)n1CC(=O)N1CCCCC1 ?
USP8 inh: -89; USP30 block: inactive; USP17 inh: -120

How did Cc1nn(C)cc1NC(=O)Nc1ccc(F)cc1 do in these assays?
USP8 inh: 7; USP30 block: 30*; USP17 inh: 11

How did Cn1nc(-c2nc(-c3ccccc3)no2)c2c1CCN(C(=O)C1CCC1)C2 do in these assays?
USP8 inh: 12; USP30 block: 6; USP17 inh: 2

What do the screens show for `CCc1noc(-c2c(C)cc(C)n2CC(=O)Nc2ccc(C)cc2C)n1`?
USP8 inh: -17; USP30 block: -66; USP17 inh: -8

How did CCN1CCN(c2nc(NCCc3cccs3)c3cnn(C)c3n2)CC1 do in these assays?
USP8 inh: -47; USP30 block: -12; USP17 inh: -19

Results for COc1ccc(NC(=O)COC(=O)c2ccccc2OCc2ccc(F)cc2)cc1 ?
USP8 inh: 2; USP30 block: 18; USP17 inh: 28

What do the screens show for `COc1cc(OC)cc(C(=O)Nc2cccc(N3CCCC3=O)c2)c1`?
USP8 inh: -12; USP30 block: -1; USP17 inh: 5

Results for O=C(CSc1ccc(-c2ccccc2)nn1)Nc1ccc(F)c([N+](=O)[O-])c1 ?
USP8 inh: 5; USP30 block: 3; USP17 inh: 2

Results for Fc1ccc(-c2nc(C3CC3)ncc2-c2nnnn2-c2ccccc2)c(F)c1 ?
USP8 inh: 3; USP30 block: 19; USP17 inh: 12

Results for COc1cc2c(cc1OC)[C@H](C)N(CC1C(=O)O[C@@]34[C@H]1CC[C@@H](C)[C@@H]3CC[C@@]1(C)O[C@@H]41)CC2 (some centres not stated) ?
USP8 inh: 50*; USP30 block: -64; USP17 inh: -2

Results for Cc1ccc(C(=O)NCC(=O)Nc2nc3ccccc3[nH]2)cc1 ?
USP8 inh: -3; USP30 block: -3; USP17 inh: 42*

Results for CCOC(=O)c1cnn(-c2ccc(C(=O)N3CCC(C)CC3)cc2)c1N ?
USP8 inh: -50; USP30 block: 1; USP17 inh: 2

Results for Cc1nc(NCc2ccccn2)c2cc(-c3ccccc3)sc2n1 ?
USP8 inh: 30*; USP30 block: 2; USP17 inh: 74*

How did Cc1cc(C)c2cc(C(=O)NC3CCN(Cc4ccccc4)CC3)[nH]c2c1 do in these assays?
USP8 inh: 24; USP30 block: 67*; USP17 inh: 23

Screening data as filed in PubChem BioAssay.
